# According to PubChem BioAssay AID624161 (National Center for Advancing Translational Sciences (NCATS), 2012):
# The other results are listed elsewhere or left out. Results filed as inconclusive are left out. Calls of active or inactive are those of the source. Calls come from the whole dose curve; as a rule, active = well fitted inhibition curve with a large enough effect; inconclusive = small, poorly fitted or top-dose-only effect; inactive = no such curve, though single readings can be large or run the other way.
# Target: Histone-lysine N-methyltransferase 2A (Homo sapiens) (UniProt Q03164)
# Assay: qHTS Fluorescence Polarization (FP) Assay for Inhibitors of MLL CXXC domain - DNA interaction: Texas Red FP; note: nearly all actives have a fitted effect of over 75% in size
# Conditions: MLL CXXC-DNA binding; series mostly up to 345 µM
# Description: The MLL (Mixed Lineage Luekemia) gene is involved in chromosomal translocation that results in either acute lymphoid leukemia (ALL) or acute myeloid leukemia (AML). Chromasomal translocation of MLL gene is responsible for the fusion of N-terminal MLL to more than 60 different partner genes in frame. Many of the MLL partner genes contain transcription activation domains or function as transcriptional activators. Despite the heterogeneity of fusion partners, the N-terminus of MLL fusion proteins always consists of the N-terminal menin binding motif and the CXXC domain. The MLL-CXXC domain specifically recognizes unmethylated CpG sequences of the HOX-A gene. Disruption of the MLL-CXXC and HOX-A gene interaction leads to down regulation of HOX-A gene expression and may potentially reverse leukemogenesis. We have miniaturized and optimized an in-vitro assay to screen for inhibitors of the MLL-CXXC domain and HOX-A DNA interaction, which could have utility in MLL fusion leukemias.
# This is a hit validation assay that tests this hits identified in the primary screen in this secondary screen, using a Texas Red FP as a read-out.
# NIH Molecular Libraries Probe Production Network [MLPCN]
# NIH Chemical Genomics Center [NCGC]
# PI Name: John Bushweller, University of Virgina
# The affinity purified MLL-CXXC domain, unlabeled HOX-A9 DNA strand, Texas Red (FLSN) labeled HOX-A9 DNA strand were kindly supplied by the laboratory of Dr. John Bushweller, University of Virginia. All reagents were stored in single use aliquots at -80C.
# Assay buffer: 50 mM TRIS-HCl pH 7.5, 50 mM NaCl, 1 mM DTT. Add 0.05% BSA prior to reaction setup.
# 1.Dispense 1 ul of a 7 uM MLL-CXXC solution prepared in assay buffer into column 1-48.
# 2.Transfer 23 nl of compounds and unlabeled HOX-A9 per well.
# 3.Incubate for 5 minutes at ambient.
# 4.Dispense 1ul of a 50 nM TR-HOX-A9 solution prepared in assay buffer into columns 1-48
# 5.Centrifuge for 30 seconds at 1000 RPM.
# 6.Incubate for 30 minutes at ambient.
# 7.Read using the Envision reader fluorescent polarization protocol.
# Potency is the fitted concentration of half-maximal effect.
# Histone-lysine N-methyltransferase 2A (Homo sapiens), sequence (Q03164 whole entry, looked up, the tested form may be a part): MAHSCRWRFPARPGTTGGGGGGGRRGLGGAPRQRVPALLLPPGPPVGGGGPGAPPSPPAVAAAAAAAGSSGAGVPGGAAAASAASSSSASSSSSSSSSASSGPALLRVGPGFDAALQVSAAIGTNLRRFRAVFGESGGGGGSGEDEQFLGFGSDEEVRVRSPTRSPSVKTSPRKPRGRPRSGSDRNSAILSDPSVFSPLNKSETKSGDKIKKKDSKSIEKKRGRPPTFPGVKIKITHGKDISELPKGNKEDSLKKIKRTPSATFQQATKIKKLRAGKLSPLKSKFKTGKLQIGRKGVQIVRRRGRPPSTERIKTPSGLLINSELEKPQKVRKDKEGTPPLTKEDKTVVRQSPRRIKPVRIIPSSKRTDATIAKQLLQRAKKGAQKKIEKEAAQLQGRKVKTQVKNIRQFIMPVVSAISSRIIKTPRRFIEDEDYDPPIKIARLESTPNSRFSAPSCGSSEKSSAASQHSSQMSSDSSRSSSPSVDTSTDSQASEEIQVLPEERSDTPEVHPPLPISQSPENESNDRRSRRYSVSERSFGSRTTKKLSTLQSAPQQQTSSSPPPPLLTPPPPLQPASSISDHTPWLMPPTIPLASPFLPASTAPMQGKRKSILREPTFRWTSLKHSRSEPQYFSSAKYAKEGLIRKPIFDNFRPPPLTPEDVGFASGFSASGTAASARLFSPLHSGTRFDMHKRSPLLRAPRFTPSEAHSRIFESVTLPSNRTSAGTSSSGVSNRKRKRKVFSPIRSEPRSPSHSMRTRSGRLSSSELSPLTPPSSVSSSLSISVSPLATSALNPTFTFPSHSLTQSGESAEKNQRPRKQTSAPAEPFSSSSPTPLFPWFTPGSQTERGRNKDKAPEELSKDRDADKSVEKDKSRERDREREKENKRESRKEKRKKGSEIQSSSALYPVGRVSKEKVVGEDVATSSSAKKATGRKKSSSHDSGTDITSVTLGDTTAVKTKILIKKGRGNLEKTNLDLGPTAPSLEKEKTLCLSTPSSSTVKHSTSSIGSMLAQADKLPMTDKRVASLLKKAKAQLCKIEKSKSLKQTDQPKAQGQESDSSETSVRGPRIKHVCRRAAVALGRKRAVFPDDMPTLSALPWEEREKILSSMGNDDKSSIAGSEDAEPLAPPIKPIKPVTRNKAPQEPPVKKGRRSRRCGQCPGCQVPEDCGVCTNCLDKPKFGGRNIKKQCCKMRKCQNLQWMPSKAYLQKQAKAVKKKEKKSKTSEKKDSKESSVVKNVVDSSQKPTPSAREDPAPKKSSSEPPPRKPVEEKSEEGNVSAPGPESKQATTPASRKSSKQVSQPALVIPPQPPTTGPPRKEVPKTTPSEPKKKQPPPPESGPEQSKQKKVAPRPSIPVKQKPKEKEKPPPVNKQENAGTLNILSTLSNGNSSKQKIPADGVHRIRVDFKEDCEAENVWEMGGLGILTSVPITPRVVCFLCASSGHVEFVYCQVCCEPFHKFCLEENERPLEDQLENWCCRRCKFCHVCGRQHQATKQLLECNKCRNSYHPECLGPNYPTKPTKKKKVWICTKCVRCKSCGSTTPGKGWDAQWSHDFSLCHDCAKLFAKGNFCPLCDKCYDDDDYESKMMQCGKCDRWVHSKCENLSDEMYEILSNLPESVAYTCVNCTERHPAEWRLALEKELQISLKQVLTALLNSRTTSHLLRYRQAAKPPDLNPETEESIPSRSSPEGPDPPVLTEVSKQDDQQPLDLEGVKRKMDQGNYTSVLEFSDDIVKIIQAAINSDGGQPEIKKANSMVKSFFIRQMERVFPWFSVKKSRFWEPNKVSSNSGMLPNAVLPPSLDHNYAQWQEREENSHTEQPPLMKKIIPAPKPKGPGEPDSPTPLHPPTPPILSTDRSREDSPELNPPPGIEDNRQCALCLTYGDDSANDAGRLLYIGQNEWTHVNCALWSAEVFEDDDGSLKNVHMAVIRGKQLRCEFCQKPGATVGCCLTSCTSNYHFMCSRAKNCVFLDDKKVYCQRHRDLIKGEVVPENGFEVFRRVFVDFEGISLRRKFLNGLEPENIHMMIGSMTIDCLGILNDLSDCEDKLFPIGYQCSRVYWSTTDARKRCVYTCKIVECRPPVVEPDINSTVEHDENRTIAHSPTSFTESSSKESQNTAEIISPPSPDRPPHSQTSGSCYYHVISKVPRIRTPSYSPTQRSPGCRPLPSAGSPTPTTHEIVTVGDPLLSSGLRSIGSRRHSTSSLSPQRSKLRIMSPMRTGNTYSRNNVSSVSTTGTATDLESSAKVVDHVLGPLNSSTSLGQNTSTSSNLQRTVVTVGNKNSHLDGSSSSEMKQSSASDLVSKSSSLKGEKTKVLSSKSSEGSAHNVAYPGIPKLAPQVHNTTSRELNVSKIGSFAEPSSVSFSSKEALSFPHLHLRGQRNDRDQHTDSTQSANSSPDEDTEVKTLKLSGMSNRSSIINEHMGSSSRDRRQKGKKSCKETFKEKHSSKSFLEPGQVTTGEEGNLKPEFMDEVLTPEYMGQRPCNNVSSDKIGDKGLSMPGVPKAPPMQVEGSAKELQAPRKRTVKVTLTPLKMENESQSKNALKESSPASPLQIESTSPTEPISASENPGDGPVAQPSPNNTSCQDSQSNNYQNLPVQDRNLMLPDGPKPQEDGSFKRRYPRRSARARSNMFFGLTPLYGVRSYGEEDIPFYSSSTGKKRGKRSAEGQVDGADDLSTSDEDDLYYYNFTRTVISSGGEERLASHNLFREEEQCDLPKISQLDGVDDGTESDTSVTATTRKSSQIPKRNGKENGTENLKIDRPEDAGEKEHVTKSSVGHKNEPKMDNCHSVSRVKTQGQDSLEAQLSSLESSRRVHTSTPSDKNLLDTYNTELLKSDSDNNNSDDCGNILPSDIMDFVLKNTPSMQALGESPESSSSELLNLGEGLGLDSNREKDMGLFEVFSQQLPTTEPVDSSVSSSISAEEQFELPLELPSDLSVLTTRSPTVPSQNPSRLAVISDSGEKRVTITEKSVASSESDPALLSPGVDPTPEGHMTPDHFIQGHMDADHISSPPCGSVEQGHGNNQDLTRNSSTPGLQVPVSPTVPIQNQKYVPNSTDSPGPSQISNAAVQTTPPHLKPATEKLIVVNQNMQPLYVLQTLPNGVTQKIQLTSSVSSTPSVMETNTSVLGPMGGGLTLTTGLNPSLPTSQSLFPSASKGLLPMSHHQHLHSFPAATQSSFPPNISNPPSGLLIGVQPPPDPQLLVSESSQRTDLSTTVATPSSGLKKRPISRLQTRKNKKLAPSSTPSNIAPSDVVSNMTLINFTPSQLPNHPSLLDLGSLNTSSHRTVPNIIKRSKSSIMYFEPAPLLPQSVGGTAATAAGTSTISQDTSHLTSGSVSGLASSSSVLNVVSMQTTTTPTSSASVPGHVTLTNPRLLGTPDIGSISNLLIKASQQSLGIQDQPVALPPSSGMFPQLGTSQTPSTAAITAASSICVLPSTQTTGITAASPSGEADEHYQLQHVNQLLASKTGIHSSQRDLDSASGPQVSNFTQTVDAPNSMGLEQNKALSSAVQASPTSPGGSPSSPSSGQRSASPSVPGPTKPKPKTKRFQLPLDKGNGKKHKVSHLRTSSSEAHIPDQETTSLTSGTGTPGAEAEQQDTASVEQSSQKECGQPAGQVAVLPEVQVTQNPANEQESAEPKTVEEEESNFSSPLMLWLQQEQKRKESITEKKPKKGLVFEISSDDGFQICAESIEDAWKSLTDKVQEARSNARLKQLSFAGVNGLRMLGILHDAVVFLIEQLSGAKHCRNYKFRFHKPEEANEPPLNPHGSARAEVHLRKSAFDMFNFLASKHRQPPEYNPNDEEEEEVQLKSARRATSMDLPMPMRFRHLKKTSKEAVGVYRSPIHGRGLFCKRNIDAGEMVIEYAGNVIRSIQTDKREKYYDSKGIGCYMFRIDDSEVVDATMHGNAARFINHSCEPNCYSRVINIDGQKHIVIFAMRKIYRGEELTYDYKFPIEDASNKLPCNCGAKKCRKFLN
row,Structure (SMILES),Potency
1,CCOC(=O)/C(N=Nc1cc(C(=O)O)cc(C(=O)O)c1)=C(\O)CCl,142 µM (active)
2,COc1ccc(S(=O)(=O)/N=C2\C=C(NS(=O)(=O)c3ccccc3)C(=O)c3ccccc32)cc1,inactive
3,COc1ccc(-c2onc3ccc(C(C)=O)cc23)cc1,inactive
4,O=C1NN(c2ccccc2)C(=O)/C1=C/c1ccc(-c2cccc(C(=O)O)c2)o1,126 µM (active)
5,COc1cc(/C=C2/C(=O)NN(c3ccc(F)cc3)C2=O)cc([N+](=O)[O-])c1O,126 µM (active)
